In the library only some 21% were active in any assay of this set; here they are far more common.
Shiga toxin inh: Shiga toxin inhibition; Vero cells, Shiga toxin protein synthesis inhibition reporter; inhibition, % at 38.7 µM; 290,000 compounds, 9.2% hits; AID 2315; in the data active = inhibition mostly above about 28%, no sharp cut-off; inactive = mostly below about 43%; note: 0% is about no effect
SARS PLP yeast: SARS-CoV PLP inhibition in yeast; S. cerevisiae expressing SARS-CoV PLpro, growth rescue; 330,000 compounds, 0.19% hits; Potency, µM (doses to about 32.9 µM), without a hit: at the top dose activity, positive = growth rescue, usual class: activators; calls by dose curve; note: potency is the fitted concentration of half-maximal effect; 0% is about no effect; nearly all actives have a fitted effect of over 55% in size
Pf growth 48h: P. falciparum growth inhibition at 48 hours (one generation); P. falciparum luciferase growth in erythrocytes, 48 h; Potency, µM (series often up to 28.7 µM), inactives show at the highest dose activity change, negative = inhibition, hits mostly inhibitors; 310,000 compounds, 5.9% hits; AID 504832; note: potency is the fitted concentration of half-maximal effect; % is set by controls: 0 for no effect and ±100 for the full control effect
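Luminescence readout; reporter = integrated firefly luciferase in P. falciparum. RBC culture at 2% hematocrit, 0.1% parasitemia final, 37 C/5% CO2; decreased signal taken as growth inhibition.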
Pf growth 96h: inhibits malaria parasite growth, 96 h; 320,000 compounds, 6.9% hits; P. falciparum luciferase reporter growth, 96 h; Potency, µM (top dose mostly 28.7 µM), inactives show at the top dose activity change, negative = inhibition, hits mostly inhibitors; note: potency is the fitted concentration of half-maximal effect; % is set by controls: 0 for no effect and ±100 for the full control effect
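Two-generation exposure (96 h) targets delayed-death phenotype. Reporter parasites carrying integrated firefly luciferase, in red cells at 2% hematocrit and 0.05% parasitemia final, kept at 37 C, 5% CO2; luminescence loss indicates inhibition.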
NS1 function inh: inhibitors of influenza NS1 protein function; Potency, µM (highest dose often 46.1 µM), without a hit: top-dose activity, positive = more growth; 270,000 compounds, 0.4% hits; calls by dose curve; note: potency is the fitted concentration of half-maximal effect; actives are rising curves; nearly all actives have a fitted effect of over 50% in size
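Compounds were scored for reversing the slow growth caused by influenza A NS1 in S. cerevisiae, measured by optical density at 600 nm. Assay medium contained 2% galactose at pH 6.0; NS1-free yeast of the same strain were the positive control.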
CHX counter: affects cycloheximide protein synthesis inhibition readout, counter-screen. cell reporter, cycloheximide protein synthesis inhibition counterscreen. max response, %. 300,000 compounds, 12% hits; in the data active = max response mostly above about 13%, no sharp cut-off; inactive = mostly below about 14%; note: read at 38.3 µM for the half of the compounds with a filed dose; 0% is about no effect
Starred values were filed as active, the others as inactive. Unless noted, calls come from the whole dose curve; as a rule, active = well fitted inhibition curve with a large enough effect; inconclusive = small, poorly fitted or top-dose-only effect, or another doubt; inactive = no such curve, though single readings can be large or run the other way.

`O=C(CN1CCN(c2ccccc2)CC1)Nc1ccccc1Cl` gave Shiga toxin inh -9.1, SARS PLP yeast 0.2%, Pf growth 48h -15.3%, Pf growth 96h -2.6%, NS1 function inh -33.6% and CHX counter -2.1.
`COc1cccc(C(C(=O)NC2CCCC2)N(C(=O)c2ccco2)c2ccc(NC(C)=O)cc2)c1OC` (centres undefined) gave Shiga toxin inh 9.8, SARS PLP yeast 0.3%, Pf growth 48h 1.04µM*, Pf growth 96h 48.9%, NS1 function inh -2.4% and CHX counter -4.7.
Screening CCn1c(SCC(=O)NC2CCCC2)nnc1C(C)NC(=O)c1ccccc1Br (centres undefined) returned Shiga toxin inh -2.1, SARS PLP yeast 0.0%, Pf growth 48h -2.9%, Pf growth 96h inconclusive, NS1 function inh -1.8% and CHX counter -2.6.
For Cc1cccc(C(=O)NCCCNC(=O)c2cccnc2)c1 the results were Shiga toxin inh -13.9, SARS PLP yeast 1.2%, Pf growth 48h 18.3%, Pf growth 96h 7.0%, NS1 function inh 5.0% and CHX counter -5.7.
For O=C(NCc1ccc(F)cc1)C(C(=O)NCc1ccc(F)cc1)c1ncc(C(F)(F)F)cc1Cl the results were Shiga toxin inh 0.9, SARS PLP yeast 11.5%, Pf growth 48h -28.5%, Pf growth 96h inconclusive, NS1 function inh 0.7% and CHX counter 6.6.
`N#Cc1ccc(CSc2nnc(-c3ccncc3)o2)cc1` gave Shiga toxin inh -5.1, SARS PLP yeast 0.3%, Pf growth 48h -4.1%, Pf growth 96h 114.1% and CHX counter -1.9.
C#CCOCCOCCOCCNc1nc(N2CCOCC2)nc(N2CCN(C(=O)[C@H](CCC(=O)O)n3cc(C(N)Cc4ccc(O)cc4)nn3)CC2)n1 (some centres undefined) was read as Shiga toxin inh -9.3, SARS PLP yeast -1.5%, Pf growth 48h 3.4%, Pf growth 96h 17.3%, NS1 function inh 2.1% and CHX counter -1.5.
CSc1nnc(NC(=O)c2nc(S(=O)(=O)Cc3cccc(C)c3)ncc2Cl)s1 was read as Shiga toxin inh 103.6*, SARS PLP yeast 24.8%, Pf growth 48h -31.6%, Pf growth 96h inconclusive, NS1 function inh 15.9% and CHX counter 62.4*.
For COCCN1C(=O)c2ccccc2C(C(=O)NCCCN2CCCC2)C1c1c[nH]c2ccccc12 (centres undefined) the results were Shiga toxin inh -1.4, SARS PLP yeast 5.6%, Pf growth 48h 13.1µM*, Pf growth 96h -13.6%, NS1 function inh -10.8% and CHX counter -4.5.
Screening O=C1OC(c2ccccc2)/C(=C(/O)c2ccccc2)C1=O (centres undefined) returned Shiga toxin inh 101.4*, SARS PLP yeast -26.8%, Pf growth 96h 38.9%, NS1 function inh 9.9% and CHX counter 39.3*.
CCOc1ccccc1Nc1ccnc2cc(Cl)ccc12 was read as Shiga toxin inh -4.3, SARS PLP yeast -1.3%, Pf growth 48h 2.62µM*, Pf growth 96h 20.9%, NS1 function inh -4.7% and CHX counter -0.7.
CC(NC(=O)c1ccco1)C12CC3CC(CC(C3)C1)C2 (centres undefined) was read as SARS PLP yeast -3.9%, Pf growth 48h inconclusive and Pf growth 96h inconclusive.
COc1ccc(Nc2ncnc3sc(C)cc23)c(OC)c1 was read as Shiga toxin inh 48.1*, SARS PLP yeast -6.7%, Pf growth 48h 25.1%, Pf growth 96h inconclusive, NS1 function inh -22.0% and CHX counter 23.3*.
`CN(CCCN1CCOCC1)C(=O)c1cc(COc2c(F)cccc2F)on1` gave Shiga toxin inh 11.3, SARS PLP yeast 2.4%, Pf growth 48h -8.5%, Pf growth 96h 40.2%, NS1 function inh -6.5% and CHX counter 3.2.
`CCOc1ccc2[nH]cc(C(=O)NCc3ccccc3)c(=O)c2c1` gave Shiga toxin inh -4.9, SARS PLP yeast 10.7%, Pf growth 48h 8.8%, Pf growth 96h inconclusive, NS1 function inh 14.8% and CHX counter 8.6.
COc1ccc(NC(=O)c2ccc(N(C)S(C)(=O)=O)cc2)cc1OC was read as Shiga toxin inh 31.0, SARS PLP yeast 3.1%, Pf growth 48h 26.1%, Pf growth 96h -1.5%, NS1 function inh -0.3% and CHX counter 13.4.
Cc1cccc2c(=O)c(C(=O)NCc3ccc(F)cc3)c[nH]c12 was read as SARS PLP yeast 2.6%, Pf growth 48h inconclusive, Pf growth 96h 3.3%, NS1 function inh 16.4% and CHX counter -3.9.
Cc1ccc(Cn2ccc(=O)c(Cc3c(Cl)cccc3Cl)c2C)cc1 was read as Shiga toxin inh -15.2, SARS PLP yeast -0.5%, Pf growth 48h inconclusive, Pf growth 96h 0.415µM*, NS1 function inh -33.7% and CHX counter -8.0.
CC(=O)N1CCc2c(sc(NC(=O)c3ccc([N+](=O)[O-])o3)c2C#N)C1 was read as Shiga toxin inh 82.1*, SARS PLP yeast -0.3%, Pf growth 48h 52.7%, Pf growth 96h inconclusive, NS1 function inh 3.7% and CHX counter 29.6.
For Cc1cc(-c2ccccc2)nc(-c2ccccc2)c1C the results were Shiga toxin inh 31.3, SARS PLP yeast -4.9%, Pf growth 48h 86.2%, Pf growth 96h 23.3%, NS1 function inh -42.9% and CHX counter 25.8*.
For N#Cc1c(Cl)nsc1NCCN1CCOCC1 the results were Shiga toxin inh -4.9, SARS PLP yeast -0.8%, Pf growth 48h inconclusive, Pf growth 96h inconclusive, NS1 function inh 0.0% and CHX counter -0.9.
O=C(Nc1ccc(-c2noc(-c3ccccc3F)n2)cc1)c1cccs1 was read as Shiga toxin inh 71.3*, SARS PLP yeast 3.5%, Pf growth 48h 16.3%, Pf growth 96h 9.28µM*, NS1 function inh -8.2% and CHX counter 45.9*.
Screening COc1cc(OC)cc(C(=O)N2CCN(C(=O)c3ccc(OC)c(OC)c3)CC2)c1 returned Shiga toxin inh 10.3, SARS PLP yeast -6.7%, Pf growth 48h -14.5%, Pf growth 96h inconclusive, NS1 function inh -2.0% and CHX counter -3.6.
`CN(CC1CCCCO1)C(=O)c1cc(COc2ccc(F)cc2Cl)on1` (centres undefined) gave Shiga toxin inh -11.4, SARS PLP yeast -0.4%, Pf growth 48h inconclusive, Pf growth 96h 25.7%, NS1 function inh 5.3% and CHX counter -2.4.
`O=C(CCl)Nc1ccc(S(=O)(=O)Nc2nccs2)cc1` gave Shiga toxin inh -4.1, SARS PLP yeast 0.3%, Pf growth 48h 2.33µM*, Pf growth 96h 1.47µM*, NS1 function inh 3.7% and CHX counter -3.7.
For CCc1ccccc1Nc1nc(N)nc(CSCC(=O)c2cc(C)n(C)c2C)n1 the results were Shiga toxin inh 11.1, SARS PLP yeast 6.4%, Pf growth 48h inconclusive, Pf growth 96h 198.0%, NS1 function inh 6.4% and CHX counter -0.7.
